Experimental data from PubChem BioAssay AID652176 (Sanford-Burnham Center for Chemical Genomics, 2013).
Hit rate of the full screen: of about 2,400 compounds, about 25 (1%) were called active.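 The calls were made as follows: active = replicate-average signal at least 3 plate SD below neutral wells, shown as high inhibition, flagging enzyme-inhibiting false positives; inactive = the rest.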 The list is a sample of the results.

System: Beta-galactosidase (Escherichia coli), counter-screen for EBI2 antagonists
Assay: inhibitors of purified bacterial beta-gal – biochemical, luminescence, single concentration, counter-screen for EBI2 antagonist project, confirmation (AID 652176);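 also: 0% = DMSO wells with enzyme and 100% = wells lacking enzyme; higher means stronger loss of beta-gal luminescence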
Settings: luminescent Galacton Star, 15 min, at 5 µM, active compounds read high

| Compound | inhibition |
| --- | --- |
| COc1ccc2cc(C3=CC(=O)C[C@H](c4ccc5c(c4)OCO5)C3)ccc2c1 | -16.2% (inactive) |
| Cc1ccc(S(=O)(=O)NCCNC(C)c2ccc(Br)cc2)cc1 (configuration not stated) | 4.8% (inactive) |
| CC(C)Cn1c(N2CCN(C(=O)/C=C/c3ccccc3)CC2)nc2ccccc21 | -6.12% (inactive) |
| COc1ccccc1N1CCN(C(=O)c2cc(=O)c3cc(C)ccc3o2)CC1 | 2.71% (inactive) |
| Cc1ccc(OCC(=O)N2CCN(S(=O)(=O)c3ccc(Cl)s3)CC2)cc1C | 0.1% (inactive) |
| COc1ccc(NC(=O)N2CCC(Cc3ccccc3)CC2)cc1 | -4.45% (inactive) |
| Cc1cccc(NC(=O)CN2CCN(C(=O)C3CCN(C(=O)/C=C/c4ccccc4)CC3)CC2)c1C | -13.5% (inactive) |
| COc1ccc(Nc2cc(Sc3ccc(OC)cc3)ncn2)cc1 | 8.03% (inactive) |
| O=C(Nc1ccc(S(=O)(=O)N2CCCCC2)cc1)C1CC(=O)N(c2ccc(F)cc2)C1 (configuration not stated) | 10.2% (inactive) |
| CCN1CCN(C(=O)CSc2ccc(C)cc2)CC1 | -12.6% (inactive) |
| Cc1ccc2oc(=O)c3cnn(CC(=O)N4CCCCCC4)c3c2c1 | 6.6% (inactive) |
| O=C(COc1ccc2c(c1)CCC2)N1CCN(c2ccc(F)cc2)CC1 | -10.9% (inactive) |
| CCCCC(=O)N(C)c1c(CC)nc2c(OCc3ccc(Cl)cc3Cl)cccn12 | -8.17% (inactive) |
| Cc1ccc(S(=O)(=O)N2CCN(CC(=O)N/N=C/c3ccc(Br)s3)CC2)cc1 | 3.3% (inactive) |
| COc1cccc(-c2cc(C(=O)N3CCN(c4ccccc4OC)CC3)no2)c1 | 5.78% (inactive) |
| COc1ccc([C@H]2CC(=O)C=C(c3ccc(C)cc3)C2)cc1 | 5.89% (inactive) |
| Cc1cs/c(=N\N=C\c2ccc(O)cc2)n1Cc1ccco1 | 10% (inactive) |
| Cc1ccc(O/C=C2\OC(=O)c3ccccc32)cc1 | -6.52% (inactive) |
| Cc1ccc(-n2ncc3c(=O)n(-c4ccc(C)c(C)c4)c(-c4ccco4)nc32)cc1 | -11.1% (inactive) |
| Cc1cc(C)cc(Oc2nc3c(C)cccn3c(=O)c2/C=C(\C#N)C(=O)NC2CCS(=O)(=O)C2)c1 (configuration not stated) | -6.32% (inactive) |
| CN(Cc1ccc(F)cc1)C(=O)COc1ccc2ccccc2c1 | 3.08% (inactive) |
| O=C(COc1ccc(Cl)cc1)N1CCN(S(=O)(=O)c2ccc(Cl)cc2)CC1 | 6% (inactive) |

| Compound | inhibition |
| --- | --- |
| Cc1cc(OCCOc2cccc3cccnc23)c(C)cc1Cl | 4.27% (inactive) |
| CCC(c1nnc(SCC(=O)NNC(=O)c2ccccc2)n1Cc1ccccc1)N(C)C (configuration not stated) | -17.6% (inactive) |
| O=C(NCCCc1ccccc1)C1CCC(=O)N(CCc2ccc(Cl)cc2)C1 (configuration not stated) | 1.78% (inactive) |
| CCOC(=O)N1CCN(C(=O)COc2ccc(Br)cc2)CC1 | 2.79% (inactive) |
| O=C(/C=C/c1cccc(C(F)(F)F)c1)N1CCN(c2ccccn2)CC1 | -8.93% (inactive) |
| COc1cc(/C=C(\C#N)C(=O)Nc2ccc3ccccc3c2)c([N+](=O)[O-])cc1OC | -8.92% (inactive) |
| c1ccc(C(c2ccccc2)N2CCN(Cc3nnnn3C3CCCCC3)CC2)cc1 | 9.44% (inactive) |
| O=C(CCc1ccccc1)NNC(=O)COc1ccc(Cl)cc1 | 4.21% (inactive) |
| N#Cc1ccc(C2=CC(=O)C[C@H](c3ccc(Cl)cc3)C2)cc1 | 9% (inactive) |
| O=C(COc1ccc(Cl)cc1)N1CCN(c2cccc(C(F)(F)F)c2)CC1 | 4.01% (inactive) |
| COc1ccc(CNC(=O)CN(c2ccc(OC)c(Cl)c2)S(=O)(=O)c2ccc(C)cc2)cc1 | -10.2% (inactive) |
| O=C(c1ccc(-n2cnnn2)cc1)N1CCN(C(c2ccccc2)c2ccccc2)CC1 | 5.89% (inactive) |
| COc1cccc(NC(=O)Cn2c3ccc(F)cc3c3nc4n(c(=O)c32)CCS4)c1 | 1.47% (inactive) |
| CCOc1ccc(CN(Cc2ccco2)S(=O)(=O)c2ccc(-n3cnnn3)c(OC)c2)cc1 | 4.57% (inactive) |
| COc1ccc(-c2cc(C3CCN(c4ncccc4[N+](=O)[O-])CC3)[nH]n2)cc1 | 12% (inactive) |
| Cc1cccc(N=C2NC(=O)/C(=C/c3cn(C)c4ccccc34)S2)c1 | 8.09% (inactive) |
| Cc1ccc(OCCNC(=O)CCNS(=O)(=O)c2ccc(Br)cc2)cc1 | -13% (inactive) |
| CCOc1ccc(C(C)=O)cc1COC(=O)c1cnc(Cl)c(Cl)c1 | -6.96% (inactive) |
| COc1ccc(C(c2nnnn2C2CCCC2)N2CCN(C/C=C/c3ccccc3)CC2)cc1 (configuration not stated) | -12.2% (inactive) |
| Cc1ccc(S(=O)(=O)N2CCN(C(=O)CSc3cc(C)ccc3C)CC2)c(C)c1 | 2.31% (inactive) |
| O=C(CCNS(=O)(=O)c1ccccc1)NCCSc1ccc(Br)cc1 | -8.38% (inactive) |
| COc1ccc(-c2cn(-c3ccc(OC)cc3)c(=S)[nH]2)cc1 | 3.97% (inactive) |

| Compound | inhibition |
| --- | --- |
| CCCCN=C1C([N+](=O)[O-])=CC=C2C1=NC1(CCCCC1)N2O | -14.2% (inactive) |
| Cc1ccc(N2CC(C(=O)Nc3ccc(S(=O)(=O)N4CCCC4)cc3)CC2=O)cc1C (configuration not stated) | 2.23% (inactive) |
| Cc1ccc(-c2nn(-c3ccccc3)cc2/C=C/C(=O)Nc2cccc(S(N)(=O)=O)c2)cc1 | 7.52% (inactive) |
| Cc1cccc(N2CCN(C(=O)c3cc4c(=O)[nH]c5ccccc5c4n3C)CC2)c1C | 5.01% (inactive) |
| CCN(CC(=O)NCc1cccs1)C(=O)/C=C/c1ccc(C)cc1 | 1.05% (inactive) |
| O=C(c1cc2cc(F)ccc2[nH]1)N1CCN(c2ccc(F)cc2)CC1 | 1.06% (inactive) |
| CC(C)N(Cc1ccccc1)C(=S)Nc1ccc(OC(F)F)cc1 | 7.71% (inactive) |
| COc1ccc(OC)c(C(=O)c2coc3ccc(O)c(CN4CCOCC4)c23)c1 | 3.81% (inactive) |
| Cc1cc(Cl)c2oc(C(=O)N3CCC(O)(c4ccccc4)CC3)c(C)c2c1 | -14% (inactive) |
| COc1ccc(-n2c(Cc3cccn3C)nnc2SCC(=O)Nc2cc(C)cc(C)c2)cc1 | 5.9% (inactive) |
| Cc1ccc(CSCCNC(=O)CN(c2ccc(F)cc2)S(C)(=O)=O)cc1 | 3.75% (inactive) |
| COc1ccccc1N1CCN(C(=O)c2cc(-c3ccc(Br)cc3)on2)CC1 | 9.03% (inactive) |
| O=C(c1cc(=O)c2ccccc2o1)N1CCN(c2ccccc2)CC1 | 2.55% (inactive) |
| COc1ccc(-c2cc(NC=O)c3ncc(-c4cccc(C(=O)N(C)C)c4)n3c2)c(OC)c1 | -10.8% (inactive) |
| Fc1ccc(N2CCN(Cc3cnc(Oc4ccc(Br)cc4)s3)CC2)cc1 | 3.88% (inactive) |
| Cc1ccc(SCC(=O)N2CCN(c3ccc(F)cc3)CC2)cc1 | 1.65% (inactive) |
| N#CC(=C1CCCC1)c1nc(-c2ccc(Cl)cc2)cs1 | -15.6% (inactive) |
| Cc1cccc(OCC(O)CN2CCN(S(=O)(=O)c3ccc(C)cc3C)CC2)c1 (configuration not stated) | -7.67% (inactive) |
| COc1ccc(OCC(=O)N2CCN(C(=O)c3cccs3)CC2)cc1 | 8.51% (inactive) |
| COc1cccc(NC(=O)Cn2c3ccccc3c3nc4n(c(=O)c32)CCS4)c1 | -5.55% (inactive) |
| CC1CCc2sc3nc(N4CCN(CCO)CC4)n4ncnc4c3c2C1 (configuration not stated) | -1.4% (inactive) |
| O=C(CC(c1ccccc1)c1ccccc1)NCC(O)c1ccc([N+](=O)[O-])cc1 (configuration not stated) | -11% (inactive) |

| Compound | inhibition |
| --- | --- |
| COc1ccc([C@H]2CC(=O)C=C(/C=C/c3ccc(Cl)cc3)C2)cc1 | -9.12% (inactive) |
| O=C(/C=C/c1cccc([N+](=O)[O-])c1)N1CCN(Cc2ccccc2)CC1 | -5.48% (inactive) |
| O=C(NCCNc1ccc([N+](=O)[O-])cc1)c1cccc2c(Br)cccc12 | 3.17% (inactive) |
| Cc1nc2ccc(C(=O)N3CCN(c4ccccc4)CC3)cc2s1 | -10.1% (inactive) |
| COc1ccc(/C=N/N=C/c2c[nH]c(=O)c(C#N)c2Nc2ccccc2)cc1 | -8.65% (inactive) |
| Cc1cc(OCC(=O)N2CCN(c3ncccn3)CC2)ccc1Cl | 2.13% (inactive) |
| Cc1cc(C)c2c(=O)n3c(nc2c1)C(CC(C)C)NC(=O)c1cc2ccccc2cc1-3 (configuration not stated) | 7.36% (inactive) |
| CC(=O)c1nn(-c2ccc(C)cc2)cc1C(=O)c1cccc(Br)c1 | -0.17% (inactive) |
| COc1ccc(N(CC(=O)Nc2cc(OC)ccc2OC)S(=O)(=O)c2c(C)noc2C)cc1 | 6.51% (inactive) |
| O=C(NNC(=O)c1ccc2ccccc2c1)c1ccc(Cl)cc1 | 7.62% (inactive) |
| COc1ccc(C(=O)/C=C/c2ccc(OC3CSC3)cc2)cc1 | 4.77% (inactive) |
| COc1ccc(OCC(=O)N2CCN(C(=O)COc3ccccc3)CC2)cc1 | -7.53% (inactive) |
| CCC(C)(C)NC(=O)c1cc([N+](=O)[O-])ccc1N1CCCCC1 | -7.53% (inactive) |
| CC(C)Cc1ccc(-c2cc3nc(NCc4cccc(Cl)c4)ccn3n2)cc1 | -21.1% (inactive) |
| CC(=O)/C(=N\Nc1ccc(Cl)cc1Cl)Sc1cccc2cccnc12 | -5.07% (inactive) |
| O=C(C(c1ccccc1)c1ccccc1)N1CCN(CC(O)COc2ccccc2)CC1 (configuration not stated) | -10% (inactive) |
| CCC1Nc2ncnc(N3CCN(c4ccccc4)CC3)c2N(Cc2ccc(Cl)cc2)C1=O (configuration not stated) | 69% (active) |
| CCOc1ccc(CCN2C(=S)N([C@@H](CC(C)C)CN3CCC[C@@H]3CN3C(=S)NC[C@@H]3Cc3ccc(O)cc3)C[C@@H]2Cc2ccc(O)cc2)cc1 | -18.9% (inactive) |
| O=C(NCc1ccc(Cl)cc1)C1CCN(S(=O)(=O)c2cccs2)CC1 | 1.5% (inactive) |
| COc1ccc(/C=C/C(=O)c2ccc(OC)cc2O)cc1 | -7.89% (inactive) |
| O=C(/C=C/c1ccc(Cl)cc1)N1CCN(c2ccccc2[N+](=O)[O-])CC1 | 3.83% (inactive) |
